PubChem BioAssay (NCI)
Compounds without any hit were thinned out: in the full panel of roughly 83,000, 20% have a hit.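 How to read the values: 0–100, growth inhibition (40 = 60% inhibited); 0, no net growth; -100 to 0, cell death (-40 = 40% of starting cells died; -100 = all dead).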 Active and inactive are the calls of the source. How the source made its calls: active means growth percent below 10; inactive means the rest.

Assays:
Experiment in all cases: NCI-60 one-dose screen, 48 h (100 = growth as untreated, 0 = no growth, -100 = all killed)
Conditions in all cases: 10 µM
[1] = system: K-562 leukemia
[2] = system: MALME-3M melanoma
[3] = system: MDA-MB-231 breast
[4] = system: SF-268 CNS
[5] = system: SF-295 CNS
[6] = system: SF-539 CNS
[7] = system: UACC-257 melanoma
[8] = system: M14 melanoma
[9] = system: HCT-15 colon
[10] = system: RXF 393 renal

Measured: growth

CCC1(C(C)C)NC(=O)NC1=O (stereo unspecified)
inactive: [1] 88.3% | [2] 104% | [3] 100% | [4] 102% | [5] 97.6% | [6] 101% | [7] 92.4% | [8] 107% | [9] 105%

CC1(O)CCC2CC3OC3(C)CCC3OC3(C)CCC1C2(C)C (stereo unspecified)
inactive: [1] 113% | [2] 110% | [3] 102% | [4] 107% | [5] 89.6% | [6] 119% | [8] 103% | [9] 105%

COc1ccccc1CNCCN1C(=O)c2ccc3c4c(ccc(c24)C1=O)C(=O)N(CCNCc1ccccc1OC)C3=O
active: [1] -43.8% | [2] -92% | [3] -18.4% | [4] -79.5% | [5] -56.7% | [6] -97.3% | [7] -96.4% | [8] -94% | [9] -77.1%

CCN(CC)CCC(CNc1c(C)cnc2cc(Cl)ccc12)c1ccc(Cl)c(Cl)c1 (stereo unspecified)
active: [1] 1.52% | [2] -52% | [7] -49.6% | [8] -64.5%
inactive: [3] 25.5% | [4] 71.8% | [5] 65.4% | [6] 20.9% | [9] 32.3%

Clc1nc(Cl)c2c(ncn2C/C=C\Cn2cnc3c(Cl)nc(Cl)nc32)n1
active: [1] -20.6% | [2] -84.8% | [3] -100% | [4] 6.36% | [5] -10.7% | [6] -71.6% | [8] -10.5% | [9] -85.4%

CCCN(CCC)CCC(O)c1cc2c(c3ccccc13)CCCC2 (stereo unspecified)
inactive: [1] 82.5% | [2] 95% | [3] 79.1% | [4] 83.3% | [5] 85.4% | [6] 85.4% | [7] 95.8% | [8] 91.9% | [9] 81.4%

CCN(CC)CCCOCCCNc1cc(OC)cc2cccnc12
inactive: [1] 94.3% | [2] 104% | [3] 78% | [4] 96.7% | [5] 101% | [6] 108% | [7] 83.1% | [8] 106% | [9] 102%

CCCCN(CCCC)CCCCCCCCC(O)c1cc2ccccc2c2ccccc12 (stereo unspecified)
inactive: [1] 22.6% | [2] 76.8% | [3] 56.2% | [4] 65.9% | [5] 77.5% | [6] 74.6% | [7] 91.4% | [8] 45.7% | [9] 34.6%

COc1cc(Cc2cc(-c3ccc(Cl)cc3)n[nH]c2=O)ccc1O
inactive: [1] 78.5% | [2] 108% | [3] 100% | [4] 93.2% | [5] 124% | [6] 98.4% | [7] 128% | [8] 108% | [9] 104%

Cc1cs/c(=N\NC(=O)c2cc(-c3cc4ccccc4o3)nn2-c2ccccc2)n1-c1ccccc1
inactive: [1] 94.2% | [2] 99.5% | [3] 84% | [4] 92.5% | [5] 85% | [6] 106% | [8] 95.8% | [9] 96.6%

CC/C(=N\N=C(/CC)c1ccc(Br)cc1)c1ccc(Br)cc1
inactive: [1] 109% | [2] 90.5% | [3] 103% | [4] 103% | [5] 93.9% | [6] 99.3% | [7] 108% | [8] 98.3% | [9] 85.4%

COc1ccc(/C(=C2/O[C@@H]([C@H]3COC(C)(C)O3)[C@H]3OC(C)(C)O[C@@H]23)c2cc(OC)c(OC)c(OC)c2)cc1O
inactive: [1] 10.2% | [2] 69.6% | [3] 54.5% | [4] 37.8% | [5] 77.6% | [6] 21.5% | [7] 126% | [8] 19.5% | [9] 32.5%

CCN(CCCCCCN1CC(=O)N(CCCCCCN(CC)Cc2ccccc2OC)CC1=O)Cc1ccccc1OC
active: [1] 4.44%
inactive: [2] 109% | [3] 93.4% | [4] 90.6% | [5] 72.2% | [6] 92.8% | [7] 108% | [8] 82.5% | [9] 83.5%

CCN(CC)CCSCCCNc1c2ccc(Cl)cc2nc2ccc(OC)cc12
active: [1] -13.3% | [2] -69.1% | [3] -59.9% | [4] -39.2% | [5] -79% | [6] -75.2% | [7] -77.1% | [8] -73.7% | [9] -30.8%

COc1ccc2c(c1)[n+]([O-])c(C#N)c(NC(=O)c1ccco1)[n+]2[O-]
inactive: [1] 92.8% | [2] 103% | [3] 92.3% | [4] 107% | [5] 99.9% | [6] 107% | [8] 104% | [9] 99%

Cc1nc2oc3ccccc3c(=O)c2cc1C(=O)NCc1ccccc1
inactive: [1] 13.1% | [3] 87.9% | [10] 113% | [4] 83% | [5] 43.2% | [6] 93.4% | [7] 68.1% | [8] 45.9% | [9] 70.2%

CC(=O)c1cc(Br)ccc1O
inactive: [1] 103% | [3] 108% | [10] 109% | [4] 112% | [5] 95.3% | [6] 97.1% | [7] 113% | [8] 104% | [9] 101%

COc1ccc(/C(=C2\O[C@@H]([C@H]3COC(C)(C)O3)[C@H]3OC(C)(C)O[C@@H]23)c2cc(OC)c(OC)c(OC)c2)cc1O
inactive: [1] 24.3% | [3] 43.9% | [10] 81.9% | [4] 36.3% | [5] 85.2% | [7] 107% | [9] 26.9%
active: [6] 9.85% | [8] 7.95%

COc1ccc2c(c1)sc1nc(-c3ccccc3)c(-c3ccc(O)c(OC)c3)n12
inactive: [1] 30.7% | [3] 90.7% | [10] 104% | [4] 88.7% | [5] 81.2% | [6] 86.9% | [7] 83.8% | [8] 38.1% | [9] 47.1%

Cc1ccc2oc3nc(C)c(C(=O)NCc4ccccc4)cc3c(=O)c2c1
inactive: [1] 18.4% | [3] 88.8% | [10] 120% | [4] 95.3% | [5] 41.9% | [6] 99.3% | [7] 69.2% | [8] 29% | [9] 78.8%

O=C(Nc1ccncc1)C(=O)c1cn(S(=O)(=O)c2ccc(F)cc2)c2ccccc12
inactive: [3] 57.8% | [10] 68.1% | [4] 47.9% | [5] 61.3% | [6] 16.2% | [7] 49.1% | [8] 14% | [9] 23.1%
active: [1] 9.29%

CCN1CCC(CCOC)(CN2c3ccccc3Sc3ccc(Cl)cc32)C1 (stereo unspecified)
inactive: [3] 35% | [10] 37.3% | [4] 63.3% | [5] 72.4% | [6] 78% | [7] 24.6% | [9] 49.1%
active: [1] -15.2% | [8] -65.9%

COc1ccc2c(c1)C(=O)c1c-2c(=O)n(CCCN(C)C)c2cc(OC)c(OC)cc12
inactive: [1] 64.5% | [3] 103% | [10] 89.4% | [4] 46.9% | [5] 20.7% | [6] 55% | [7] 100% | [8] 48.4% | [9] 82.2%

ClC(Cl)(Cl)c1nc2nccnc2[nH]1
inactive: [1] 101% | [2] 102% | [10] 111% | [4] 113% | [5] 78.9% | [6] 99.6% | [7] 108% | [8] 103% | [9] 103%

COc1ccc(-c2ccc3cc(C(=O)Nc4ccc(O)c(C(=O)/C=C/c5cc(OC)c(OC)c(OC)c5)c4)ccc3c2)cc1
inactive: [1] 59% | [3] 85.6% | [10] 93% | [4] 105% | [5] 101% | [6] 103% | [7] 97.9% | [8] 89.1% | [9] 80.4%

COc1cc(-c2cc(/C=C3\C(=O)Nc4ccc(Cl)cc43)[nH]n2)cc(OC)c1OC
active: [1] 8.43% | [8] 5.02% | [9] 7.21%
inactive: [3] 52.4% | [10] 69.2% | [4] 38.2% | [5] 46.9% | [6] 45.1% | [7] 18.7%

COc1ccc2c(c1)N(CCO)C1=C(C(=O)OC1)C2c1ccccc1 (stereo unspecified)
active: [10] 2.16% | [5] -11.6% | [6] 2.74% | [8] 7.89%
inactive: [1] 16.3% | [3] 63.4% | [4] 51.2% | [7] 55% | [9] 22.4%

NC1(C(=O)O)CSSC1
inactive: [1] 43.3% | [3] 124% | [10] 74% | [4] 101% | [5] 33.6% | [6] 97% | [7] 48.5% | [9] 66.3%
active: [8] 9.39%

COc1ccc(-c2nc3sc(C4CC4)nn3c2/C=C2/C(=O)Nc3ccc(OC)cc32)cc1
inactive: [1] 74.3% | [3] 58.4% | [10] 63.9% | [4] 75.8% | [5] 82.8% | [6] 25.1% | [7] 55.2% | [8] 63.8% | [9] 76.9%

COc1cc2c(cc1OC)N(CCO)C1=C(C(=O)OC1)C2c1ccc(Cl)c(Cl)c1 (stereo unspecified)
inactive: [1] 88.7% | [3] 96.8% | [10] 97.8% | [4] 100% | [5] 103% | [6] 99.3% | [7] 103% | [8] 112% | [9] 98.2%
